Laboratory results: PubChem BioAssay (Tox21)
“And” between values parts separate entries of the source, which are not always exact repeats. Identical values can stand only once. Records with an inconclusive call do not appear. The source made the active and inactive calls. Unless noted, calls come from the whole dose curve.

How the values were obtained:
[1] = Nuclear factor erythroid 2-related factor 2/antioxidant responsive element (Nrf2/ARE) small molecule agonists: qHTS cell viability counter screen in human keratinocytes (AID 1919968; active = well fitted curve in the direction sought with a large enough effect in the repeat runs; an effect the other way counts as inactive or inconclusive; note: nearly all actives have a fitted effect of over 55% in size)
Procedure, shortened: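 Stably transfected HaCaT (KeratinoSens), 1,500/well. Test agents in DMSO were applied for 23 h, 37 C/5% CO2. CellTiter-Fluor was incubated 1 h before the fluorescence read.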

[2] = Nuclear factor erythroid 2-related factor 2/antioxidant responsive element (Nrf2/ARE) small molecule agonists: luciferase reporter gene qHTS assay in human keratinocytes (AID 1919969); note: nearly all actives have a fitted effect of over 35% in size
[3] = molecular target: Gonadotropin-releasing hormone receptor (Homo sapiens) (UniProt P30968); assay: Human gonadotropin-releasing hormone receptor (GnRHR) small molecule agonists, calcium flux assay in GnRHR-HEK293 cells (AID 1920063); note: nearly all actives have a fitted effect of over 35% in size
Sequence of Gonadotropin-releasing hormone receptor (Homo sapiens) (P30968 whole entry, looked up): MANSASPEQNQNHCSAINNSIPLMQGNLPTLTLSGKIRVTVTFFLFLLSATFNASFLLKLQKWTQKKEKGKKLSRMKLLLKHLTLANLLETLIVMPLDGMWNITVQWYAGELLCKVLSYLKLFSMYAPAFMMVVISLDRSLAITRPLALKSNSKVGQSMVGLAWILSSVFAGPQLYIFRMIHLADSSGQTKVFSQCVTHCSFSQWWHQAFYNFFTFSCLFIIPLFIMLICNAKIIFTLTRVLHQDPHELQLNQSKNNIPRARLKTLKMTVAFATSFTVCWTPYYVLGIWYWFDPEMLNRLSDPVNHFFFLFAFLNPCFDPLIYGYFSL
Procedure, shortened: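 Stable human GnRHR HEK293 line. 18 h plating, then calcium dye for 1 h at 37 C. Agonist-mode compound addition from DMSO stocks; fluorescence monitored 3 min.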

[4] = molecular target: KiSS-1 receptor (Homo sapiens) (UniProt Q969F8); assay: Human kisspeptin (KISS1R) small molecule agonists, calcium flux assay in KISS1R-HEK293 cells (AID 1920064; active = well fitted curve in the direction sought with a large enough effect in the repeat runs; an effect the other way counts as inactive or inconclusive)
Sequence of KiSS-1 receptor (Homo sapiens) (Q969F8 whole entry, looked up): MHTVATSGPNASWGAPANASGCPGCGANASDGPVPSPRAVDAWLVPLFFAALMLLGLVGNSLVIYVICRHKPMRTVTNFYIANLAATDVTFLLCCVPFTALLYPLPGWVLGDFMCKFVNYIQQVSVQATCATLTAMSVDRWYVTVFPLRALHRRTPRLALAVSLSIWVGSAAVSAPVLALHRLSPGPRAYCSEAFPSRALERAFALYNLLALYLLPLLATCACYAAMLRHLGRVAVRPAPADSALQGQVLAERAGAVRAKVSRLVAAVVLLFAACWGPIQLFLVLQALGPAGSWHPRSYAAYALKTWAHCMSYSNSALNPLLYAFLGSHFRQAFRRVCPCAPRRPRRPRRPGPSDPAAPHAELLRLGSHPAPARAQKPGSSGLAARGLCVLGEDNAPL
Procedure, shortened: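 After overnight (18 h) culture at 37 C/5% CO2, human KISS1R-HEK293 cells received calcium dye for 1 h, then test compound; emission at 540 nm (excitation 480 nm) was tracked for 3 min.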

[5] = G protein-coupled receptor (GPCR) small molecule agonists, calcium flux assay: HEK293 wild type cell line counter screen (AID 1920065)
Procedure, shortened: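 Following 18 h incubation at 37 C/5% CO2, plates got calcium dye for 1 h; compounds, ATP or DMSO were then pinned in and fluorescence followed kinetically (480/540 nm).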

[6] = p53 small molecule agonists, cell-based qHTS assay with human liver microsomes (AID 1963577)
Procedure, shortened: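 Compounds act here after metabolic activation: human liver microsomes and NADPH, both at 0.5 mg/mL final, were co-added to p53RE-bla cells. Incubation ran 16 h at 37 C, followed by LiveBLAzer detection.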

[7] = p53 small molecule agonists, cell-based qHTS assay with human liver microsomes: qHTS cell viability counter screen (AID 1963579); note: nearly all actives have a fitted effect of over 45% in size
Procedure, shortened: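 Cells carrying the p53 response-element beta-lactamase reporter are treated for 16 h at 37 C with test compounds in the presence of human liver microsomes and NADPH (both 0.5 mg/mL final); ATP-based CellTiter-Glo luminescence then reports viability.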

[8] = p53 small molecule agonists, cell-based qHTS assay with rat liver microsomes: qHTS cell viability counter screen (AID 1963580); note: nearly all actives have a fitted effect of over 45% in size
Procedure, shortened: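 Cytotoxicity counter screen: intracellular ATP read by CellTiter-Glo luminescence in the p53 reporter wells. HCT-116 p53RE-bla cells were treated for 16 h at 37 C alongside rat liver microsomes and NADPH, each 0.5 mg/mL final.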

[9] = p53 small molecule agonists, cell-based qHTS assay: qHTS cell viability counter screen (AID 1963581); note: nearly all actives have a fitted effect of over 45% in size
Procedure, shortened: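 qHTS counter screen: 16 h compound exposure at 37 C of p53RE-bla HCT-116 cells (4,000 per well, seeded 5 h prior), cell viability by ATP luminescence.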

[10] = p53 small molecule agonists, cell-based qHTS assay (AID 1963582; active = well fitted activation curve with a large enough effect in the signal ratio in the repeat runs, not every such curve was filed as active; the % refers to the signal ratio; note: potency is the fitted concentration of half-maximal effect)
Procedure, shortened: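 Measured: fluorescence from cleaved LiveBLAzer substrate. System: p53RE-bla cells, 16 h compound treatment at 37 C, 2 h substrate step at room temperature.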

[11] = molecular target: 5-hydroxytryptamine receptor 2A (Homo sapiens) (UniProt P28223); assay: 5-hydroxytryptamine receptor 2A (HTR2A) small molecule antagonists, cell-based qHTS assay (AID 1963586); note: nearly all actives have a fitted effect of over 45% in size
Sequence of 5-hydroxytryptamine receptor 2A (Homo sapiens) (P28223 whole entry, looked up): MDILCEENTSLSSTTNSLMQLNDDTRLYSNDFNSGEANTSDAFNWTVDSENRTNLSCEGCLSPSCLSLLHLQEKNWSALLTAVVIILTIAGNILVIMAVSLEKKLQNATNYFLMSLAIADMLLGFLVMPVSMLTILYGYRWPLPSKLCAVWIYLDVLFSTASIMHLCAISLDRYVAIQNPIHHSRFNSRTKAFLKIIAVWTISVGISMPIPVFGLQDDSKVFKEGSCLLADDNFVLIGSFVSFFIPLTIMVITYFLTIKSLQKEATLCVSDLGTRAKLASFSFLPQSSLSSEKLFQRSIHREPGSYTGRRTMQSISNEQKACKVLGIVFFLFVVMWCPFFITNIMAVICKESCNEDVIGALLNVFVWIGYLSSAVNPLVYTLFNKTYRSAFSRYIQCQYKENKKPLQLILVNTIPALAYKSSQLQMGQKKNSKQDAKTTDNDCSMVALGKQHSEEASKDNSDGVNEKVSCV
Procedure, shortened: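 CHO cells stably expressing human HTR2A were plated for 18 h at 37 C, then loaded with calcium dye for 1 h. Compounds were preincubated 5 min at room temperature before DOI (4 nM solution) was added. Kinetic fluorescence was read for 3 min.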

[12] = molecular target: 5-hydroxytryptamine receptor 2A (Homo sapiens) (UniProt P28223); assay: 5-hydroxytryptamine receptor 2A (HTR2A) small molecule agonists, cell-based qHTS assay (AID 1963587); note: nearly all actives have a fitted effect of over 30% in size
Procedure, shortened: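 Kinetic calcium-flux fluorescence (2 min, 1 sec intervals) after compound addition in agonist mode. HTR2A-CHO cells were cultured 18 h, then dye-loaded 1 h at 37 C.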

[13] = molecular target: Muscarinic acetylcholine receptor M1 (Homo sapiens) (UniProt P11229); assay: Cholinergic receptor muscarinic 1 (CHRM1) small molecule antagonists, cell-based qHTS assay (AID 1963588); note: nearly all actives have a fitted effect of over 40% in size
Sequence of Muscarinic acetylcholine receptor M1 (Homo sapiens) (P11229 whole entry, looked up): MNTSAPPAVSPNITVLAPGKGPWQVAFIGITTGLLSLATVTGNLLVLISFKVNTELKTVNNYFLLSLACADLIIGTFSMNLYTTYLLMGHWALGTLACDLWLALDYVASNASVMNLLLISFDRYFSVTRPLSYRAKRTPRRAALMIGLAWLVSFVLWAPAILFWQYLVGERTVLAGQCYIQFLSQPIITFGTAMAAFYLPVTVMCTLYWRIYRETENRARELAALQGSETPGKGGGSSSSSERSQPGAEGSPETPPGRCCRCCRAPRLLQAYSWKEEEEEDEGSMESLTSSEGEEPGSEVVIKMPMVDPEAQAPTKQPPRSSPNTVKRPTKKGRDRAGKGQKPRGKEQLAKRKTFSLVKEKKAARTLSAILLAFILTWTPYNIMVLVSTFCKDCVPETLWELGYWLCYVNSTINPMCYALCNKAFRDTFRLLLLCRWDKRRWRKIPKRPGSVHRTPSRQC
Procedure, shortened: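 Compounds were tested at 15 concentrations in three independent runs. Dye-loaded CHRM1-CHO cells were exposed 5 min at room temperature before stimulation by acetylcholine added at 50nM. Intracellular calcium was read kinetically on FDSS for 3 min.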

[14] = molecular target: Muscarinic acetylcholine receptor M1 (Homo sapiens) (UniProt P11229); assay: Cholinergic receptor muscarinic 1 (CHRM1) small molecule agonists, cell-based qHTS assay (AID 1963589); note: nearly all actives have a fitted effect of over 35% in size
Procedure, shortened: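 Kinetic fluorescence (1 s intervals) of calcium-sensitive dye in human M1 CHO cells after compound addition; cells pre-incubated 18 h at 37 C/5% CO2 and dye-loaded 1 h.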

[15] = cAMP Responsive Elements (CRE) small molecule agonists, cell-based qHTS assay (AID 1963590)
Procedure, shortened: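 Test agents in DMSO were incubated 3 h at 37 C/5% CO2 with CRE-bla HEK 293T cells seeded 18 h earlier; LiveBLAzer B/G FRET substrate was added and read after 2 h at room temperature.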

[16] = cAMP Responsive Elements (CRE) small molecule antagonists, cell-based qHTS assay (AID 1963591; active = well fitted inhibition curve with a large enough effect in the signal ratio in the repeat runs, not every such curve was filed as active; the % refers to the signal ratio)
Procedure, shortened: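 Reporter line CRE-bla HEK 293T in dialyzed-FBS DMEM; cells preincubated 18 h, treated 3 h with compound plus NKH477 (0.25 uM final); LiveBLAzer FRET, 2 h RT.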

[17] = molecular target: D(2) dopamine receptor (Homo sapiens) (UniProt P14416); assay: Dopamine D2 receptor (DRD2) small molecule agonists, cell-based qHTS assay (AID 1963594); note: nearly all actives have a fitted effect of over 35% in size
Sequence of D(2) dopamine receptor (Homo sapiens) (P14416 whole entry, looked up): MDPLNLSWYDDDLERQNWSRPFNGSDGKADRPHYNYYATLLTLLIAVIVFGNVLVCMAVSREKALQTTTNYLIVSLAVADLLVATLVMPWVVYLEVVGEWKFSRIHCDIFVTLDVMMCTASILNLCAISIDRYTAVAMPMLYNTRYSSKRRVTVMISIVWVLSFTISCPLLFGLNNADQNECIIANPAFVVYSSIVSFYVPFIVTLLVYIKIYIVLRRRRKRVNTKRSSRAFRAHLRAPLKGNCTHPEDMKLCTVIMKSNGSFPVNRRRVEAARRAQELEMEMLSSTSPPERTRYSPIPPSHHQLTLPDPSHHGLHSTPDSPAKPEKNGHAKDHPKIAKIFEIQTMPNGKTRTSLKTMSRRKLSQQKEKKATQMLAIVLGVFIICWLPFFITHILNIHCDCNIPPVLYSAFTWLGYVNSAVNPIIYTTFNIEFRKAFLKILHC
Procedure, shortened: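 cAMP accumulation in DRD2-HEK293 cells measured by HTRF after 1 h detection; compounds added 10 min before NKH477 (200nM […]) forskolin-analogue stimulation, 30 min at room temperature, with Ro20-1724 present at 0.1 mM final.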

[18] = molecular target: D(2) dopamine receptor (Homo sapiens) (UniProt P14416); assay: Dopamine D2 receptor (DRD2) small molecule antagonists, cell-based qHTS assay (AID 1963595; active = well fitted inhibition curve with a large enough effect in the signal ratio in the repeat runs, with a control signal flat; the % refers to the signal ratio)
Procedure, shortened: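 HEK293 cells stably expressing DRD2 were preincubated with 0.1 mM Ro20-1724, then with compound for 10 min at room temperature. Cells were stimulated with 200 nM NKH477 plus 12 nM quinpirole for 30 min, and cAMP was read by HTRF.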

[19] = molecular target: Beta-2 adrenergic receptor (Homo sapiens) (UniProt P07550); assay: Adrenergic beta2 receptor (ADRB2) small molecule antagonists, cell-based qHTS assay (AID 1963592); note: series mostly up to about 92 µM; nearly all actives have a fitted effect of over 50% in size
Sequence of Beta-2 adrenergic receptor (Homo sapiens) (P07550 whole entry, looked up): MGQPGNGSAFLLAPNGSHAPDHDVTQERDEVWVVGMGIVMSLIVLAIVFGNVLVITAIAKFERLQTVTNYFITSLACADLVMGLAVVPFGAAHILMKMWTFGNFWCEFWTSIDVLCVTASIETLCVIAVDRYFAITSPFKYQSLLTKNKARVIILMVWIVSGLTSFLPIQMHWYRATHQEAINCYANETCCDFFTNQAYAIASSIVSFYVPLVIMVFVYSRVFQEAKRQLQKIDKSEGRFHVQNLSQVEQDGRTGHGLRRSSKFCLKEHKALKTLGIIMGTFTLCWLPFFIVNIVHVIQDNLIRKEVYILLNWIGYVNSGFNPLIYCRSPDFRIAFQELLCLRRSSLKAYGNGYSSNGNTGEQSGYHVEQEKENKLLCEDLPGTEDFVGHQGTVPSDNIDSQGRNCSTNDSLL
Procedure, shortened: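 Assay format: CHO-ADRB2 cells, 18-20hr seeding at 37C/5% CO2, then compound plus 1nM isoproterenol agonist mix for 0.5hr RT. Homogeneous time-resolved fluorescence cAMP detection after 1hr, expressed as 665/615 nm ratio.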
% is set by controls: 0 for no effect and ±100 for the full control effect.

Nc1ccc2c(O)cc(S(=O)(=O)O)cc2c1
active: Potency [10] 12.9 µM and 16.2 µM
inactive: Potency [1] | Potency [2] | Potency [3] | Potency [4] | Potency [5] | Potency [6] | Potency [7] | Potency [8] | Potency [9] | Potency [11] | Potency [12] | Potency [13] | Potency [14] | Potency [15] | Potency [16] | Potency [17] | Potency [18]

CCCCC1C(=O)N(c2ccccc2)N(c2ccccc2)C1=O
inactive: Potency [1] | Potency [2] | Potency [3] | Potency [4] | Potency [5] | Potency [6] | Potency [7] | Potency [8] | Potency [9] | Potency [10] | Potency [15] | Potency [16] | Potency [19] | Potency [17] | Potency [18]

O=C(O)c1cn(-c2ccc(F)cc2)c2cc(N3CCNCC3)c(F)cc2c1=O
inactive: Potency [1] | Potency [2] | Potency [3] | Potency [4] | Potency [5] | Potency [6] | Potency [7] | Potency [8] | Potency [9] | Potency [10] | activity change, negative = inhibition [19] 3.86% [at 19 µM] | Potency [18]

CCCCCC/C=C/CCCCCCCC(=O)O
inactive: Potency [1] | Potency [2] | Potency [3] | Potency [4] | Potency [5] | Potency [6] | Potency [7] | Potency [8] | Potency [9] | Potency [10] | Potency [11] | Potency [12] | Potency [14] | Potency [15] | Potency [19] | Potency [17] | Potency [18]

CC(=O)OCCC(C)C
inactive: Potency [1] | Potency [2] | Potency [3] | Potency [4] | Potency [5] | Potency [6] | Potency [7] | Potency [8] | Potency [9] | Potency [10] | Potency [12] | Potency [13] | Potency [14] | Potency [15] | Potency [16] | Potency [19] | Potency [17] | Potency [18]

O=C(O)CCCCC(=O)O
inactive: Potency [1] | Potency [2] | Potency [3] | Potency [4] | Potency [5] | Potency [6] | Potency [7] | Potency [8] | Potency [9] | Potency [10] | Potency [11] | Potency [12] | Potency [13] | Potency [14] | Potency [15] | Potency [16] | Potency [19] | Potency [17] | Potency [18]

CC(CCO)CC(C)(C)C (configuration not stated)
inactive: Potency [1] | Potency [2] | Potency [3] | Potency [4] | Potency [5] | Potency [6] | Potency [7] | Potency [8] | Potency [9] | Potency [10] | Potency [11] | Potency [12] | Potency [13] | Potency [14] | Potency [15] | Potency [16] | Potency [19] | Potency [17]

NS(=O)(=O)c1cc2c(cc1Cl)NC=NS2(=O)=O
inactive: Potency [1] | Potency [2] | Potency [3] | Potency [4] | Potency [5] | Potency [6] | Potency [7] | Potency [8] | Potency [9] | Potency [10] | Potency [11] | Potency [12] | Potency [14] | Potency [15] | Potency [16] | Potency [19] | Potency [17] | Potency [18]

COc1ccccc1O
inactive: Potency [1] | Potency [2] | Potency [3] | Potency [4] | Potency [5] | Potency [6] | Potency [7] | Potency [8] | Potency [9] | Potency [10] | Potency [11] | Potency [12] | Potency [13] | Potency [14] | Potency [15] | Potency [16] | Potency [19] | Potency [17] | Potency [18]

CC(O)CO (configuration not stated)
inactive: Potency [1] | Potency [2] | Potency [3] | Potency [4] | Potency [5] | Potency [6] | Potency [7] | Potency [8] | Potency [9] | Potency [10] | Potency [15] | Potency [16] | Potency [19] | Potency [17] | Potency [18]

CC(C)=CCC/C(C)=C\CO
inactive: Potency [1] | Potency [2] | Potency [3] | Potency [4] | Potency [5] | Potency [6] | Potency [7] | Potency [8] | Potency [9] | Potency [10] | Potency [15] | Potency [16] | Potency [19] | Potency [17] | Potency [18]

C=C(C)C(=O)O
inactive: Potency [1] | Potency [2] | Potency [3] | Potency [4] | Potency [5] | Potency [6] | Potency [7] | Potency [8] | Potency [9] | Potency [10] | Potency [11] | Potency [12] | Potency [13] | Potency [14] | Potency [15] | Potency [16] | Potency [19] | Potency [17] | Potency [18]

C=CCOC(=O)c1ccccc1C(=O)OCC=C
inactive: Potency [1] | Potency [2] | Potency [3] | Potency [4] | Potency [5] | Potency [6] | Potency [7] | Potency [8] | Potency [9] | Potency [10] | Potency [11] | Potency [12] | Potency [13] | Potency [14] | Potency [15] | Potency [16] | Potency [19] | Potency [17] | Potency [18]

NC(CO)(CO)CO
inactive: Potency [1] | Potency [2] | Potency [3] | Potency [4] | Potency [5] | Potency [6] | Potency [7] | Potency [8] | Potency [9] | Potency [10] | Potency [15] | Potency [16] | Potency [19] | Potency [17] | Potency [18]
